Data on ten compounds can be found in PubChem BioAssay (NCI).

The nature of test [1]: NCI Yeast Anticancer Drug Screen. Data for the rad50 strain (AID 155).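 Note: 0% = growth of vehicle-only cultures of the same strain.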 The note with it: S. cerevisiae rad50 strain growth inhibition, hits give high values. The gist of the method:
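Readout: growth inhibition relative to vehicle-treated cultures. Compound exposure was carried out in a genetically defined yeast strain deficient in DNA damage repair.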

Test [2] in a line: NCI Yeast Anticancer Drug Screen. Data for the mec2-1 strain (AID 157). The settings on record: S. cerevisiae mec2-1 strain, hits give high values. The gist of the method:
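Vehicle-treated cultures served as reference for growth inhibition of compound-exposed mec2-1 yeast.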

Test [3] can be described thus: NCI Yeast Anticancer Drug Screen. Data for the sgs1 mgt1 strain (AID 161).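 Note: 0% = growth of cultures given vehicle only.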 The settings on record: S. cerevisiae sgs1 mgt1 strain, hits give high values. The gist of the method:
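Read-out: growth inhibition vs vehicle controls. Cells: mutant yeast strain deficient in DNA damage repair.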

Test [4] is described as follows: NCI Yeast Anticancer Drug Screen. Data for the cln2 rad14 strain (AID 165).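 Note: 0% = growth equal to vehicle treated cultures.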 The note with it: S. cerevisiae cln2 rad14 strain, hits give high values. Summed up: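 Each compound was tested on cln2 rad14 yeast. Inhibition of growth was calculated against vehicle-exposed controls.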
Test [5] can be described thus: NCI Yeast Anticancer Drug Screen. Data for the bub3 strain (AID 167). The settings on record: S. cerevisiae bub3 mutant strain, hits give high values. Summed up: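 Readout: yeast growth inhibition, expressed relative to vehicle-only wells. The test organism is a mutant strain from a panel with lesions in DNA repair or checkpoint genes.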
Test [6] in a line: NCI Yeast Anticancer Drug Screen. Data for the mlh1 rad18 strain (AID 175). The note with it: S. cerevisiae mlh1 rad18 strain growth inhibition, hits give high values. The gist of the method: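 Vehicle-treated cultures served as the reference for growth inhibition in a yeast strain carrying DNA damage repair alterations exposed to each compound.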
The mark [7] stands for this setting: at 5.0 µM (retest, dose inferred, filed as 0.5).
The mark [8] stands for this setting: at 50.0 µM (retest, dose inferred, filed as 5.0).

The panel holds about 79,000 compounds, 15% with a hit somewhere; the sample as a whole holds those more often. Unmarked numbers belong to inactive results. The source made the active and inactive calls. Cut-off read from the data, not from the text of the source: active = growth inhibition above about 70%; inactive = the rest.

Regarding `C=C1C(=O)OC2C(C)C3C=CC(=O)[C@@]3(C)C(OC(=O)/C(C)=C/C)C1[C@@H]2OC(C)=O` (stereo not given in full), the growth inhibition in test [1] (setting [7]) was 3%; in test [1] (setting [8]) it was 91% (active); in test [1] (at 50.0 µM) it was 80.2% (active); in test [2] (setting [7]), 16%; in test [2] (setting [8]), 95% (active); in test [2] (at 50.0 µM), 88.5% (active). Moreover, the growth inhibition is 13% in test [3] (setting [7]); 92% (active) in test [3] (setting [8]); 87.8% (active) in test [3] (at 50.0 µM); 11% in test [4] (setting [7]); 81% (active) in test [4] (setting [8]); 79.3% (active) in test [4] (at 50.0 µM). Also, the growth inhibition in test [5] (setting [7]) was 4%; in test [5] (setting [8]), 93% (active); in test [5] (at 50.0 µM), 89.5% (active); in test [6] (setting [7]) it was 16%; in test [6] (setting [8]) it was 94% (active); in test [6] (at 50.0 µM), 87% (active).

Turning to `COc1cccc(C=O)c1O`, the growth inhibition in test [1] (setting [7]) is 6%; in test [1] (setting [8]), 75% (active); in test [1] (at 50.0 µM), 74.6% (active); in test [2] (setting [7]), -3%; in test [2] (setting [8]) it was 21%; in test [2] (at 50.0 µM) it was 1.05%. In addition, the growth inhibition in test [3] (setting [7]) is 1%; in test [3] (setting [8]), 29%; in test [3] (at 50.0 µM), 17.5%; in test [4] (setting [7]) it was 1%; in test [4] (setting [8]), 23%; in test [4] (at 50.0 µM), -23.5%. Also, the growth inhibition in test [5] (setting [7]) is -6%; in test [5] (setting [8]), 0%; in test [5] (at 50.0 µM), -9.35%; in test [6] (setting [7]) it was 1%; in test [6] (setting [8]) it was 66%; in test [6] (at 50.0 µM) it was 62.5%.

Regarding `CC1(C)OC2C(CO)OC(n3ncc(=S)[nH]c3=O)C2O1` (stereo not given), the growth inhibition in test [1] (setting [7]) is -4%; in test [1] (setting [8]) it was 28%; in test [1] (at 50.0 µM) it was -10.5%; in test [2] (setting [7]) it was -8%; in test [2] (setting [8]), 6%; in test [2] (at 50.0 µM), 10.7%. The growth inhibition in test [3] (setting [7]) was 4%; in test [3] (setting [8]), 45%; in test [3] (at 50.0 µM), -1.45%; in test [4] (setting [7]), -1%; in test [4] (setting [8]), 45%; in test [4] (at 50.0 µM), -1.95%. Besides, the growth inhibition in test [5] (setting [7]) is 6%; in test [5] (setting [8]), 15%; in test [5] (at 50.0 µM), 71% (active); in test [6] (setting [7]) it was -1%; in test [6] (setting [8]), 30%; in test [6] (at 50.0 µM) it was -24.9%.

`O=C1c2ccccc2-c2nnc3c(c21)Cc1ccccc1C3`: the growth inhibition in test [1] (setting [7]) was -4%; in test [1] (setting [8]), 38%; in test [1] (at 50.0 µM), 50.9%; in test [2] (setting [7]), -21%; in test [2] (setting [8]), 16%; in test [2] (at 50.0 µM), 43%. For the same compound, the growth inhibition in test [3] (setting [7]) was -7%; in test [3] (setting [8]), 1%; in test [3] (at 50.0 µM), 17.1%; in test [4] (setting [7]) it was -8%; in test [4] (setting [8]), 27%; in test [4] (at 50.0 µM) it was 40.5%. Besides, the growth inhibition was 9% in test [5] (setting [7]); 26% in test [5] (setting [8]); 67.5% in test [5] (at 50.0 µM); -6% in test [6] (setting [7]); 37% in test [6] (setting [8]); 71% (active) in test [6] (at 50.0 µM).

As for `Oc1ccc(C2CCc3ccccc32)cc1` (stereo not given), the growth inhibition in test [1] (setting [7]) was -6%; in test [1] (setting [8]), 98% (active); in test [1] (at 50.0 µM), 99.6% (active); in test [2] (setting [7]) it was -36%; in test [2] (setting [8]), 98% (active); in test [2] (at 50.0 µM) it was 99.8% (active). For the same compound, the growth inhibition is -7% in test [3] (setting [7]); 98% (active) in test [3] (setting [8]); 99.1% (active) in test [3] (at 50.0 µM); -11% in test [4] (setting [7]); 98% (active) in test [4] (setting [8]); 99.3% (active) in test [4] (at 50.0 µM). Further, the growth inhibition in test [5] (setting [7]) was -28%; in test [5] (setting [8]), 94% (active); in test [5] (at 50.0 µM), 99.5% (active); in test [6] (setting [7]), -7%; in test [6] (setting [8]), 98% (active); in test [6] (at 50.0 µM), 99.4% (active).

As to `C=CCOC(=O)CC(OC(C)=O)C(CC)CC(C)C` (stereo not given), the growth inhibition in test [1] (setting [7]) was 0%; in test [1] (setting [8]) it was 26%; in test [1] (at 50.0 µM) it was 24.4%; in test [2] (setting [7]), -1%; in test [2] (setting [8]) it was 12%; in test [2] (at 50.0 µM), 19.1%. Also, the growth inhibition in test [3] (setting [7]) is -6%; in test [3] (setting [8]), 3%; in test [3] (at 50.0 µM), 18.3%; in test [4] (setting [7]), 2%; in test [4] (setting [8]) it was 20%; in test [4] (at 50.0 µM) it was 80.7% (active). Also, the growth inhibition is 3% in test [5] (setting [7]); 15% in test [5] (setting [8]); 40.3% in test [5] (at 50.0 µM); 0% in test [6] (setting [7]); 12% in test [6] (setting [8]); 27.9% in test [6] (at 50.0 µM).

Turning to `Cc1ccccc1N=Nc1sc(N)nc1-c1ccccc1`, the growth inhibition in test [1] (setting [7]) is -6%; in test [1] (setting [8]) it was 94% (active); in test [1] (at 50.0 µM), 33.5%; in test [2] (setting [7]), 8%; in test [2] (setting [8]) it was 98% (active); in test [2] (at 50.0 µM), 22.2%. Besides, the growth inhibition was -2% in test [3] (setting [7]); 95% (active) in test [3] (setting [8]); 54.8% in test [3] (at 50.0 µM); -1% in test [4] (setting [7]); 88% (active) in test [4] (setting [8]); -4.85% in test [4] (at 50.0 µM). In addition, the growth inhibition in test [5] (setting [7]) was -7%; in test [5] (setting [8]) it was 98% (active); in test [5] (at 50.0 µM), 30.6%; in test [6] (setting [7]), -1%; in test [6] (setting [8]) it was 95% (active); in test [6] (at 50.0 µM), 43.7%.

For the compound `SCCCCCCCCCCS`, the growth inhibition is 0% in test [1] (setting [7]); 98% (active) in test [1] (setting [8]); 98.9% (active) in test [1] (at 50.0 µM); 0% in test [2] (setting [7]); 99% (active) in test [2] (setting [8]); 99.4% (active) in test [2] (at 50.0 µM). Also, the growth inhibition is 1% in test [3] (setting [7]); 89% (active) in test [3] (setting [8]); 99% (active) in test [3] (at 50.0 µM); 4% in test [4] (setting [7]); 94% (active) in test [4] (setting [8]); 87.3% (active) in test [4] (at 50.0 µM). In addition, the growth inhibition is 2% in test [5] (setting [7]); 99% (active) in test [5] (setting [8]); 97.5% (active) in test [5] (at 50.0 µM); -1% in test [6] (setting [7]); 96% (active) in test [6] (setting [8]); 99.1% (active) in test [6] (at 50.0 µM).

On to `CCCCCCCCC1(OCCCS(=O)(=O)O)COc2ccccc2OCCOCCOc2ccccc2OC1`, for which the growth inhibition in test [1] (setting [7]) was -13%; in test [1] (setting [8]), 87% (active); in test [1] (at 50.0 µM), 97.9% (active); in test [2] (setting [7]), -4%; in test [2] (setting [8]) it was 74% (active); in test [2] (at 50.0 µM), 87% (active). Further, the growth inhibition is -6% in test [3] (setting [7]); 73% (active) in test [3] (setting [8]); 97.9% (active) in test [3] (at 50.0 µM); -4% in test [4] (setting [7]); 73% (active) in test [4] (setting [8]); 93.6% (active) in test [4] (at 50.0 µM). For the same compound, the growth inhibition in test [5] (setting [7]) was -8%; in test [5] (setting [8]), 80% (active); in test [5] (at 50.0 µM), 96% (active); in test [6] (setting [7]), -7%; in test [6] (setting [8]), 87% (active); in test [6] (at 50.0 µM), 95.2% (active).

For `O=C(O)c1ccccc1C1c2ccccc2Oc2ccccc21`, the growth inhibition in test [1] (setting [7]) is 36%; in test [1] (setting [8]), 5%; in test [1] (at 50.0 µM) it was 95.4% (active); in test [2] (setting [7]) it was -2%; in test [2] (setting [8]), 16%; in test [2] (at 50.0 µM), 94% (active). The growth inhibition is -3% in test [3] (setting [7]); 3% in test [3] (setting [8]); 95.4% (active) in test [3] (at 50.0 µM); 5% in test [4] (setting [7]); 6% in test [4] (setting [8]); 97.3% (active) in test [4] (at 50.0 µM). Besides, the growth inhibition in test [5] (setting [7]) is 7%; in test [5] (setting [8]), 17%; in test [5] (at 50.0 µM), 91.2% (active); in test [6] (setting [7]), 0%; in test [6] (setting [8]), 7%; in test [6] (at 50.0 µM), 95.8% (active).
